CF NFkB block: inhibitors of PAF-induced NF-kB signaling, primary screen, cell-based, GFP fluorescence, uHTS. AID 588850, 2011. 360,000 compounds, 0.86% hits. KKLEB NF-kB-GFP reporter, GFP fluorescence overnight. inhibition, % at 5 µM;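 active means at least 50% inhibition at 5 µM, scaled per plate between neutral and stimulator controls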;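 further: PAF is a Pseudomonas aeruginosa culture filtrate used as stimulus; plate controls were PAF-stimulated DMSO wells for no effect and unstimulated DMSO wells for full effect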
ABHD5 PLIN5 PPI: ABHD5-PLIN5 interaction inhibitors, primary screen, cell lysate, split luciferase complementation, luminescence | Perilipin-5 (Homo sapiens) + 1-acylglycerol-3-phosphate O-acyltransferase ABHD5 (Homo … | Split G. princeps luciferase complementation, 4 h | AID 602281, 2012 | 360,000 compounds, 0.78% hits | inhibition, % at 4 µM;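 active means inhibition above the mean inhibition across every tested compound plus 3 SD, cut at about 22% in these data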;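 further: 0% = DMSO only wells and the 100% control is not disclosed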
Target sequence (Q00G26 whole entry, looked up): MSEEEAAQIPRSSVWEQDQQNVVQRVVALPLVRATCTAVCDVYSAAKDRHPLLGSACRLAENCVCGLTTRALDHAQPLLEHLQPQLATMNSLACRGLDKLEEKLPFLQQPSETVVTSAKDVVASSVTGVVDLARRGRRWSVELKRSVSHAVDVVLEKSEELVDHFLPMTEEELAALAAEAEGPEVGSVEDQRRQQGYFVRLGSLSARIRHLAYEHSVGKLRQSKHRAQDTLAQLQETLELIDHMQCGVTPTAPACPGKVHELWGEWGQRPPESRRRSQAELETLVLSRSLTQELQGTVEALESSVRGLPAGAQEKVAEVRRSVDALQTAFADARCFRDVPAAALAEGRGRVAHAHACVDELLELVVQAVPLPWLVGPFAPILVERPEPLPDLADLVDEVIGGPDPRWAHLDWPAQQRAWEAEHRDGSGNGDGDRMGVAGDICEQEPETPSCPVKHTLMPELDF
Target sequence (Q8WTS1 whole entry, looked up): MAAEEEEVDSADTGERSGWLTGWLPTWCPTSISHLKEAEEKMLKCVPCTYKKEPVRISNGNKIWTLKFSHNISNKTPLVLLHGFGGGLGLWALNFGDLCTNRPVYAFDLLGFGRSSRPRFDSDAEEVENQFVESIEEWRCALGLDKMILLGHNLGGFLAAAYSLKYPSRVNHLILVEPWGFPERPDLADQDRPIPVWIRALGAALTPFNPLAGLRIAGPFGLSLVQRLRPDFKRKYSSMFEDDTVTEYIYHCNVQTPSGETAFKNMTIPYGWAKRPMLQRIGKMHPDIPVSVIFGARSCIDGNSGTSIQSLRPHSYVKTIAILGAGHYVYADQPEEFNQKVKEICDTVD
KKLEB cytotox: cytotoxicity in KKLEB CF airway cells, primary screen, cytotoxicity control for CF NF-kB inhibitor project, cell-based, uHTS, fluorescence assay plates; KKLEB CF airway cells viability, ATPlite luminescence, overnight; stronger effect = lower value; cells stimulated with P. aeruginosa culture filtrate; activity change (cytotoxicity), % at 5 µM; 360,000 compounds, 0.36% hits; AID 602141, 2011;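 active means corrected activity change at or below -50% at 5 µM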
Mdm2 MdmX PPI: inhibitors of human Mdm2-MdmX association, primary screen, cell-based, luminescence, split luciferase, SaOS-2, uHTS; Protein Mdm4 (Homo sapiens) + E3 ubiquitin-protein ligase Mdm2 (Homo sapiens), …; SaOS-2 split-luciferase Mdm2/MdmX complementation; inhibition, % at 8 µM; 330,000 compounds, 3% hits; AID 485346, 2010;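 active means inhibition of at least 50% at 8 µM in the primary screen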
Peg3 promoter: Peg3 promoter-driven luciferase inhibitors, primary screen, cell-based, HeLa, luciferase luminescence | HeLa PEG-Prom luciferase reporter, overnight | inhibition, % at 20 µM | 360,000 compounds, 1.7% hits | AID 588405, 2011;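 active means inhibition of at least 50% at 20 µM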
HIF-2a block: HIF-2a reporter inhibitors, primary screen, luminescence, 786-0 RCC cells; 786-0 RCC cells HIF-2a reporter, luciferase luminescence, overnight; inhibition, % at 18.8 µM; 360,000 compounds, 0.72% hits;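 active means inhibition of the luminescence signal of 40% or more relative to plate controls, in a single-dose primary screen at 18.75 µM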
Mdm2-MdmX conf: Mdm2-MdmX complex disruptors, retested hits, confirmation, luminescence, single concentration; shares compounds with Mdm2 MdmX PPI; 10,000 compounds, 55% hits; Mdm2-MdmX binding, luminescent assay; inhibition, % at 8 µM; AID 489028, 2010; in the data active means inhibition above about 40%
FLuc counter: full-length luciferase signal inhibition, confirmation, counter-screen for Mdm2/MdmX interaction inhibitor project, cell-based, single concentration, SaOS-2; shares compounds with Mdm2 MdmX PPI; SaOS-2 full-length luciferase counterscreen, luminescence; inhibition, % at 8 µM; 6,200 compounds, 77% hits; AID 504607, 2011;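 active means mean inhibition at 8 µM reaching about 37%, which flags the compound as non-specific, limit read from the data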;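 further: p53-null SaOS-2 cells with luciferase driven by a doxycycline-inducible promoter; compound on cells about two nights before reading with doxycycline added after day one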
Starred values were filed as active, the others as inactive. An excerpt weighted towards active compounds, which were near 4.6% of everything screened.

CC(=O)c1cccc(NC(=O)CCc2nnc3ccc(N4CCOCC4)nn23)c1 was read as CF NFkB block 11.1, ABHD5 PLIN5 PPI 3.7, KKLEB cytotox 0.5, Mdm2 MdmX PPI 8.8, Peg3 promoter 8.9 and HIF-2a block 12.9.
Screening CCCCn1c(SCC(=O)N2c3ccccc3Sc3ccccc32)nc2c1c(=O)n(C)c(=O)n2C returned CF NFkB block 25.3, ABHD5 PLIN5 PPI 5.0, KKLEB cytotox 1.8, Mdm2 MdmX PPI 59.1*, Peg3 promoter 33.6, HIF-2a block 17.0 and Mdm2-MdmX conf 20.2.
CCCCn1c(SCC(=O)NC2CC2)nc2cc(C(=O)OC)ccc2c1=O was read as CF NFkB block -11.3, ABHD5 PLIN5 PPI 5.5, KKLEB cytotox 7.8, Peg3 promoter -1.0 and HIF-2a block -3.7.
COc1cc2ccccc2cc1C(=O)N(CCN(C)C)c1nc2ccc(C)cc2s1 was read as CF NFkB block 23.5, ABHD5 PLIN5 PPI 18.7, KKLEB cytotox 4.5, Mdm2 MdmX PPI 68.2*, Peg3 promoter 0.0, HIF-2a block -12.0, Mdm2-MdmX conf 56.0* and FLuc counter 44.7*.
Screening S=C(NNc1ccnc2cc(Cl)ccc12)Nc1ccc(Cl)cc1Cl returned CF NFkB block -34.1, ABHD5 PLIN5 PPI -17.5, KKLEB cytotox 11.9, Mdm2 MdmX PPI 91.5*, Peg3 promoter 52.3*, HIF-2a block -20.5, Mdm2-MdmX conf 31.0 and FLuc counter 48.9*.
Cc1cc(C(=O)CCl)c(C)n1CCc1ccccc1 was read as Mdm2 MdmX PPI 74.5*, Mdm2-MdmX conf 43.0* and FLuc counter 71.4*.
Screening CCOc1ccc2nc(-c3ccccc3)nc(SCC(=O)Nc3ncc(C)s3)c2c1 returned CF NFkB block 0.7, ABHD5 PLIN5 PPI 0.7, KKLEB cytotox -0.2, Mdm2 MdmX PPI 74.9*, Peg3 promoter 20.5, HIF-2a block 15.3 and Mdm2-MdmX conf 18.8.
`Fc1ccc(Nc2nnc(C(F)(F)F)s2)cc1Cl` gave CF NFkB block 36.8, ABHD5 PLIN5 PPI -1.8, KKLEB cytotox -27.3, Mdm2 MdmX PPI 73.4*, Peg3 promoter 28.8, HIF-2a block -65.7, Mdm2-MdmX conf 68.0* and FLuc counter 57.2*.
COc1cc(NCCCCC(C)N)c2nccc(C)c2c1 (configuration not stated) was read as CF NFkB block 44.7, ABHD5 PLIN5 PPI -3.1, KKLEB cytotox 10.4, Peg3 promoter 6.8 and HIF-2a block 21.9.
CCOc1cc(CNCCCN2CCOCC2)cc(Cl)c1OCC(=O)NC(C)(C)C was read as CF NFkB block 12.3, ABHD5 PLIN5 PPI -5.7, KKLEB cytotox -2.5, Mdm2 MdmX PPI -21.1, Peg3 promoter -34.0 and HIF-2a block 11.2.
COc1cc(-c2noc(C)c2C#Cc2nccn2C)cc(OC)c1OC was read as CF NFkB block -4.8, ABHD5 PLIN5 PPI 2.6, KKLEB cytotox -19.5, Mdm2 MdmX PPI 47.9, Peg3 promoter 33.1 and HIF-2a block 6.3.
C=CCC[C@@H](Cc1ccc(F)cc1)C(=O)OC[C@@H](NC(=O)[C@@H](CC=C)CC(=O)N(CCO)Cc1ccccc1)c1ccccc1 was read as CF NFkB block 13.3, ABHD5 PLIN5 PPI 1.7, KKLEB cytotox -1.9, Mdm2 MdmX PPI 88.0*, Peg3 promoter 37.5, HIF-2a block 17.1 and Mdm2-MdmX conf 9.2.
`O=C(Nc1ccccc1)/C(=C\c1ccccc1)NC(=O)c1ccco1` gave CF NFkB block -18.8, ABHD5 PLIN5 PPI 2.5, KKLEB cytotox 13.2, Mdm2 MdmX PPI 11.2, Peg3 promoter -4.0 and HIF-2a block 10.1.
`COc1ccc(CN(C)C(=O)/C=C/c2ccc(S(=O)(=O)N3CCCCCC3)cc2)cc1` gave CF NFkB block 13.6, ABHD5 PLIN5 PPI 1.6, KKLEB cytotox 4.2, Mdm2 MdmX PPI 33.0, Peg3 promoter 33.4 and HIF-2a block 15.0.
Screening COc1ccc(S(=O)(=O)NC(C)C(=O)NCc2ccccn2)cc1Cl (configuration not stated) returned CF NFkB block 7.4, ABHD5 PLIN5 PPI -4.7, KKLEB cytotox 6.9, Mdm2 MdmX PPI 27.0, Peg3 promoter 16.8 and HIF-2a block 14.4.
`CC1CN(Cc2c(O)ccc3c(=O)c(-c4ccccc4)coc23)CC(C)O1` (configuration not stated) gave CF NFkB block -12.1, ABHD5 PLIN5 PPI 6.4, KKLEB cytotox -4.8, Mdm2 MdmX PPI 1.4, Peg3 promoter 5.8 and HIF-2a block 7.4.
For Cc1ccc(NC(=O)c2nc[nH]c2C(=O)NC2CCN(C(=O)OC(C)(C)C)CC2)cc1 the results were CF NFkB block 5.1, ABHD5 PLIN5 PPI 1.5, KKLEB cytotox -1.1, Mdm2 MdmX PPI 34.0, Peg3 promoter 19.1 and HIF-2a block 2.8.
Screening O=C(Nc1ccc(-c2nnc3n2CCCCC3)cc1)c1cc2ccccc2o1 returned CF NFkB block -0.5, ABHD5 PLIN5 PPI -0.3, KKLEB cytotox -0.2, Mdm2 MdmX PPI 18.8, Peg3 promoter -12.2 and HIF-2a block -6.1.
C=CCN1C=C/C(=C\C=C(C#N)C#N)c2ccccc21 was read as CF NFkB block -74.7, ABHD5 PLIN5 PPI 13.7, KKLEB cytotox 10.8, Mdm2 MdmX PPI 33.6, Peg3 promoter 10.8 and HIF-2a block -36.5.
`C[C@H](O)[C@@H]1C(=O)N2CCc3c([nH]c4ccccc34)[C@@H]2C[C@@H]1N(C)C(=O)Nc1cc(Cl)cc(Cl)c1` gave CF NFkB block -25.2, ABHD5 PLIN5 PPI -7.2, KKLEB cytotox -0.5, Peg3 promoter 8.0 and HIF-2a block -105.2.
`CN1Cc2cc(C(=O)c3cc(Cl)cc(CSc4ncccn4)c3O)cnc2NC1=O` gave Mdm2 MdmX PPI 58.7*, Mdm2-MdmX conf 73.0* and FLuc counter 88.5*.
`Cc1cccn2c(=O)c(C=NCc3ccco3)c(Nc3ccc(SC(F)F)cc3)nc12` gave CF NFkB block -30.3, ABHD5 PLIN5 PPI -1.4, KKLEB cytotox 3.7, Mdm2 MdmX PPI 55.7*, Peg3 promoter 11.6, HIF-2a block -12.9 and Mdm2-MdmX conf 5.2.

High-throughput results as filed in PubChem BioAssay.
